Assay outcomes: PubChem BioAssay, Sanford-Burnham Center for Chemical Genomics
Sampled rows, rich in hits. Any-hit rate of the full collection: about 4.1%.
tim23-1 inh: growth inhibitors of tim23-1 mutant yeast. 1.3% of 330,000 active. inhibition, % at 20 µM. S. cerevisiae tim23-1 growth, BacTiter-Glo luminescence, 24 h. AID 463212;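 active means growth inhibition of the mutant yeast at or above 50%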;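 further: temperature-sensitive mutant grown at 25 °C; plate controls were DMSO-treated mutant yeast for no effect and medium wells lacking yeast for full effect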
tim10-1 inh: growth inhibitors of tim10-1 mutant yeast | S. cerevisiae tim10-1 ts strain growth, BacTiter-Glo, 24 h | inhibition, % at 20 µM | 2.2% of 330,000 active | AID 463190;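 active means inhibition of at least 40%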;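 further: mutant grown at 25 °C; 0% = DMSO wells with yeast and 100% = wells holding no yeast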
NALP3 yeast inh: blocks the NALP3 inflammasome reconstituted in yeast. Yeast reconstituted NLRP3/ASC/caspase-1, beta-gal luminescence, 24 h. inhibition, % at 10 µM. 0.39% of 330,000 active. AID 2825;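 active means inhibition of 50% or more; inactive means inhibition below 50%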;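 further: plate controls were induced DMSO wells for no effect and uninduced yeast grown without galactose for full effect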
TIM10 inh: growth inhibitors of TIM10 yeast strain. S. cerevisiae TIM10 strain growth, BacTiter-Glo luminescence, 24 h. inhibition, % at 10 µM. 1.4% of 330,000 active;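 active means inhibition of 40% or more at the single tested concentration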;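 further: wild-type TIM10 isogenic control strain grown at permissive 25 °C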
NALP1 inh: blocks the NALP1 inflammasome reconstituted in yeast | S. cerevisiae NALP1/ASC/caspase-1 growth, X-gal OD620, 72 h | inhibition, % at 10 µM | 0.61% of 280,000 active; in the data active means inhibition mostly above about 24%, no sharp cut-off; inactive means mostly below about 32%
* marks the source's active call; other numbers are inactive results; x = no result shown.

SMILES | tim23-1 inh | tim10-1 inh | NALP3 yeast inh | TIM10 inh | NALP1 inh
COc1ccc2c(c1)NC(c1cc(Cl)cc(Cl)c1O)c1cccn1-2 (stereo not given) | 1 | 1 | 14 | 16 | -7
CCCCSCCCNC(=O)Nc1cccc(OC)c1 | 15 | 4 | 13 | 12 | 40*
COc1ccc(NCC(=O)n2c(C)c(C)c3ccccc32)cc1OC | 20 | 26 | 14 | 24 | -3
CN1C/C(=C/c2ccncc2)C(=O)/C(=C/c2ccncc2)C1 | 14 | 0 | 7 | -5 | 66*
CN(C)n1cnc2ccsc2c1=O | -7 | -7 | 3 | 7 | 30*
Cc1ccccc1OC1C(=O)N(Cc2ccc3c(c2)OCO3)C1c1sccc1C (stereo not given) | 22 | 20 | 2 | 30 | 17
O=C(O)CCN1C(=O)c2ccc(NC(=O)C(c3ccccc3)c3ccccc3)cc2C1=O | 13 | 1 | -3 | -10 | 16
Cc1cc(C)c2cc(CN(CCN(C)C)C(=O)Nc3ccccc3Cl)c(=O)[nH]c2c1 | 1 | 9 | 21 | 4 | 28*
COc1ccc(NC(=S)N2CCC(c3ccccc3)C2)cc1 (stereo not given) | 28 | 36 | 3 | 8 | -19
CCCc1cc(=O)n2nc(N3CCC(C(=O)Nc4cccc(C(C)=O)c4)CC3)sc2n1 | 10 | 5 | 8 | 7 | -2
Cc1nc2ccccc2c(=O)n1/N=C/c1cn[nH]c1-c1ccccc1 | 21 | 30 | 1 | 9 | 41*
Cc1ccc(S(=O)(=O)N2C(=O)CCC2C(N)=O)cc1 (stereo not given) | 8 | 4 | -4 | -6 | -1
CCOC(=O)CSc1nnc(CNC(=O)c2ccc(OC)cc2OC)n1-c1ccc(OC)cc1 | 18 | 31 | -1 | 9 | 12
Cc1ccc2c(=O)cc(C(F)F)oc2c1 | -1 | -25 | 2 | -22 | 41*
Cc1cccc(C)c1NC(=O)C1CCCN(CCCc2ccccc2)C1 (stereo not given) | x | x | x | x | 42*
Cc1oc(CC(C)C)c(CN)c1C(=O)O | 0 | -9 | 15 | -16 | -4
O=C(Nc1nnc(-c2cccs2)o1)c1cccc(Oc2ccccc2)c1 | 46 | 19 | 30 | 1 | 38*
CCC(C)(C)NC(=O)Cc1ccccc1OC | 1 | 14 | 12 | 1 | 41*
Cc1cccc(OCCCN2CCCCCC2)c1 | -31 | 2 | 13 | 3 | 8
CCN1C(=NCCN2CCOCC2)N[C@@H](c2ccccc2)C(C(=O)OC)=C1C | 15 | 3 | 16 | 6 | 10
CCO[C@@H]1OC(C(=O)NCc2ccccc2)=C[C@H](C2CCCCC2)[C@H]1CCCO | 17 | 18 | 12 | 10 | 21*
CC(C)=C1C2CCC1C1C(=O)N(NC(=O)COc3ccc(Cl)c(C)c3)C(=O)C21 (stereo not given) | 35 | 38 | 15 | 37 | 41*
CCCc1[nH]nc2c1C(c1cccc(OC)c1)C(C#N)=C(N)O2 (stereo not given) | 19 | 19 | 9 | 4 | 6
CCCc1nnc(NC(=O)CC(=O)Nc2ccccc2C(=O)O)s1 | -6 | -4 | 15 | -1 | 40*
CC1CC1C(=O)N(C)CC(=O)Nc1cccc(F)c1 (stereo not given) | 3 | -6 | 25 | -4 | x
SMILES | tim23-1 inh | tim10-1 inh | NALP3 yeast inh | TIM10 inh | NALP1 inh
O=C(N1CCN(c2ccccn2)CC1)C(Cl)(Cl)Cl | 15 | 20 | 24 | 2 | 55*
Cc1ccccc1CNC(=O)Cc1ccccc1[N+](=O)[O-] | 16 | 10 | 12 | -2 | 22
O=[N+]([O-])c1ccc2nc(CCCc3nc4ccc([N+](=O)[O-])cc4[nH]3)[nH]c2c1 | -1 | -15 | 7 | 3 | 32*
Cc1ccc(NC(=O)C2=NNC(=O)CC2)cc1F | 10 | 0 | -1 | -8 | 36*
COc1cc(CNCCCN2CCOCC2)cc(Br)c1OCC(=O)N1CCCCC1 | -8 | 4 | -8 | -4 | 30*
CCc1nc2ccccc2n1CC1CC1(Cl)Cl (stereo not given) | 7 | 8 | -17 | -29 | 37*
Cc1cccnc1NC(=O)Nc1ccc(F)cc1 | 5 | 27 | 27 | 4 | 28*
CC[n+]1c(/C=C/c2ccc(N(C)C)cc2)ccc2ccccc21 | x | x | x | x | 92*
COc1cccc(-c2nnc3sc(-c4ccc(C)cc4)nn23)c1 | 27 | -1 | 29 | 2 | 12
C=CCOC(=O)C1=C(C)OC(N)=C(C#N)C1c1c(C)nn(-c2ccccc2)c1Cl (stereo not given) | 41 | 37 | -5 | 4 | -7
COCCn1c(-c2ccc(-c3ccc([N+](=O)[O-])cc3Br)o2)nc2c1c(=O)[nH]c(=O)n2CC(C)C | 31 | 26 | 10 | -3 | 22*
Cc1cc(Cl)ccc1N(CC(=O)NCc1ccccc1)S(C)(=O)=O | 16 | 7 | 1 | 5 | 6
O=C(O)c1ccc(Cl)c(N2C(=O)Nc3ccccc3N2O)c1 | 10 | 12 | 25 | -2 | 6
O=C(CCN1CCCCC1=O)NC1CCCN(Cc2ccc(Cl)cc2)C1 (stereo not given) | -2 | -10 | 8 | 7 | 6
CC(=O)Nc1scc(C)c1-c1nc2ccccc2s1 | 7 | 21 | 30 | 16 | 6
Cc1cccc(-n2ccnc2CN2CCN(C(C)C)C(CCO)C2)c1 (stereo not given) | 4 | 19 | 0 | 1 | x
COc1ccc(-c2cc(C(F)F)n3ncc(C(=O)Nc4cc(C)on4)c3n2)cc1 | -12 | 20 | 15 | -7 | 43*
Cc1ccc(-c2nnn(CC(=O)N(c3cccc(F)c3)C(C(=O)NC3CCCC3)c3ccncc3)n2)o1 (stereo not given) | -31 | -33 | 14 | -32 | 35*
Cc1ccccc1-c1noc(-c2ccc(Cl)cc2)n1 | 4 | 20 | 3 | 16 | -10
CCN1CCN(C(=O)c2cc(S(=O)(=O)N3CCCCC3)ccc2Cl)CC1 | -7 | -23 | 13 | 2 | -1
COCCn1cc(C(=S)N2CCOCC2)c2ccccc21 | 5 | 11 | 0 | 3 | 33*
COc1cc2c(cc1NC(=O)CN1CCN(S(=O)(=O)c3ccc(C)cc3)CC1)oc1ccccc12 | -8 | 12 | 10 | -14 | 9
CN1CCS/C1=C/C=C1\SC(=S)N(CC(=O)O)C1=O | 5 | 9 | 21 | 10 | -20
CCNc1nc(CN2CCCCC2)nc2scc(-c3ccccc3)c12 | -12 | 8 | 0 | 14 | 11
COc1cc(-c2nnc(SCc3cc(=O)oc4cc(O)c(O)cc34)o2)cc(OC)c1OC | -14 | 1 | 5 | -60 | 45*
SMILES | tim23-1 inh | tim10-1 inh | NALP3 yeast inh | TIM10 inh | NALP1 inh
c1ccc(-n2cc(CNCCc3cscn3)c(-c3ccc4c(c3)OCO4)n2)cc1 | 19 | 21 | 19 | 19 | 32*
CCOC(=O)c1nc2ccccc2c(=O)[nH]1 | 9 | 5 | 11 | -11 | 43*
N#CC1CC(c2ccccc2)=NN1c1ccccc1[N+](=O)[O-] (stereo not given) | 30 | 39 | 22 | 39 | 2
CC[n+]1ccc(/C=C/c2ccc(N(C)C)cc2)c2ccccc21 | x | x | x | x | 45*
Cc1cc(C)c2c(c1)/C(=N/NS(=O)(=O)c1ccc(Br)cc1)CCC2 | 1 | 21 | 13 | 0 | 38*
COc1ccc(NC(=O)CCNC(=O)c2ccco2)c(OC)c1 | 4 | -2 | 14 | 16 | 12
CCn1c(=O)c(C(=O)NCc2ccccc2)c(O)c2ccccc21 | 36 | -43 | 14 | -14 | 8
Cc1cccc(NC(=O)c2ccc([N+](=O)[O-])cc2Cl)n1 | 14 | 10 | 14 | 10 | -32
